Screening data deposited in PubChem by National Center for Advancing Translational Sciences (NCATS).
The list is not random: actives were taken first. Their share in the collection is about 2.4%.
Pol beta inh: DNA polymerase beta (human) inhibition | P06746 | Pol beta primer extension/strand displacement, fluorescence kinetic | Potency, µM (doses to about 114 µM), without a hit: at the top dose activity change, negative = inhibition, usual class: inhibitors | 340,000 compounds, 1.3% hits; further: potency means the concentration at half of the fitted maximal effect; on the % scale 0 is the no-effect control and ±100 the full control effect
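Reaction started by 50 nM substrate onto compound-treated Pol beta (10 nM, 15 min preincubation, room temperature); plates read at 0 min and 10 min. Normalized concentration-effect data fitted by four-parameter Hill equation.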
TDP1 inh: blocks human tyrosyl-DNA phosphodiesterase 1 | Q9NUW8 | recombinant TDP1, AlphaScreen DNA substrate cleavage | Potency, µM (highest dose often 130 µM), for the others: at the highest dose activity change, negative = inhibition, hits mostly inhibitors | 350,000 compounds, 0.28% hits | AID 485290; further: potency means the concentration at half of the fitted maximal effect; on the % scale 0 is the no-effect control and ±100 the full control effect; nearly all actives have a fitted effect of over 40% in size
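AlphaScreen read-out: signal falls as enzyme removes the 3' tyrosine-FITC from a 5'-biotinylated DNA oligo (15 nM, 5 min, RT). Enzyme was E. coli-made recombinant Tdp1 at 1 nM, exposed to compound for 15 min beforehand; beads 10 ug/ml, 10 min.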
Pol kappa inh-1: inhibitors of human DNA polymerase kappa | 400,000 compounds, 0.53% hits | Q9UBT6 | Potency, µM (titrated, usually from 107 µM), for inactives: at the top dose activity, negative = inhibition, most hits filed as inhibitors | purified Pol kappa, fluorescent DNA synthesis assay, 10 min | AID 588579; further: potency means the concentration at half of the fitted maximal effect; on the % scale 0 is the no-effect control and ±100 the full control effect
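Here, compound and 10 nM enzyme are combined for 15 min at room temperature; adding 50 nM substrate (final) starts DNA synthesis, tracked by fluorescence at 0 and 10 min against buffer-only wells.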
Pol eta inh-1: DNA polymerase eta (human) inhibition; recombinant Pol eta, fluorescent DNA replication assay; Potency, µM (doses to about 114 µM), inactives show at the top dose activity change, negative = inhibition, usual class: inhibitors; 390,000 compounds, 1.2% hits; further: potency means the concentration at half of the fitted maximal effect; on the % scale 0 is the no-effect control and ±100 the full control effect
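Pol eta (10 nM) was preincubated with compounds for 15 min at room temperature, after which fluorescent replication substrate (50 nM final) was added to start the reaction. Fluorescence was read kinetically at 0 and 10 min.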
Pol iota inh: DNA polymerase iota (human) inhibition; 390,000 compounds, 1% hits; Potency, µM (top dose mostly 115 µM), inactives show at the top dose activity, negative = inhibition, usual class: inhibitors; Pol iota fluorescent replication assay, 10 min; Q9UNA4; further: potency means the concentration at half of the fitted maximal effect
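Fluorescent replication assay read twice, at 0 min and 10 min after adding 50 nM (final) substrate. Enzyme (10 nM) and compounds were first incubated 15 min at room temperature; enzyme-free buffer wells were negative controls.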
GALK inh confirm: confirmation of human galactokinase (GALK) inhibitors. shares compounds with Pol eta inh-1. purified GALK, Kinase-Glo ATP depletion luminescence. Potency, µM (titrated, usually from 115 µM), without a hit: top-dose activity, negative = inhibition, usual class: inhibitors. 150 compounds, 70% hits. AID 2015
GALK redox cs: redox cycling activity in phenol red-HRP assay | 150 compounds, 40% hits | shares compounds with Pol eta inh-1 | Potency, µM (doses to about 115 µM), inactives show at the top dose activity change, negative = H2O2 signal, usual class: inhibitors | Phenol red-HRP H2O2 redox cycling, absorbance 600 nm
HEK293 tox: HEK-293 cytotoxicity, GALK inhibitor secondary. shares compounds with Pol eta inh-1. HEK-293 viability, ATP luminescence (CellTiter-Glo), 24/48 h. Potency, µM (titrated, usually from 46.1 µM), for the others: top-dose activity change, negative = cytotoxicity, most hits filed as inhibitors. 170 compounds, 10% hits. AID 2547; further: potency means the concentration at half of the fitted maximal effect; on the % scale 0 is the no-effect control and ±100 the full control effect
Pol kappa inh-2: Pol kappa (human) inhibition, cherry-pick confirmation; shares compounds with Pol eta inh-1; purified Pol-kappa, fluorescent strand-displacement substrate; Potency, µM, usual class: inhibitors; 920 compounds, 76% hits; AID 720501; further: potency means the concentration at half of the fitted maximal effect
Pol eta inh-2: Pol eta (human) inhibition, cherry-pick confirmation. Pol eta primer extension, TAMRA/BHQ fluorescence, 10 min. shares compounds with Pol eta inh-1. AID 720502. 2,600 compounds, 64% hits. Potency, µM, actives largely listed as inhibitors; further: potency means the concentration at half of the fitted maximal effect
An asterisk follows results filed as active; ? = inconclusive; / = no result given; [ ] = dose if it differs, or a comment. The call rests on the fitted dose curve; in most records, active means well fitted curve in the direction sought with a large enough effect; inconclusive means small, poorly fitted or top-dose-only effect, or another doubt; inactive means no such curve, though single readings can be large; an effect the other way counts as inactive or inconclusive.

SMILES | Pol beta inh | TDP1 inh | Pol kappa inh-1 | Pol eta inh-1 | Pol iota inh | Pol eta inh-2 | others
Cc1cc(C)cc(OCc2ccc(C(=O)O)o2)c1 | 1.4% | 9.1% | 4.1% | -8.8% | -2.1% | /
Cc1cc(=O)n2[nH]c(-c3ccc(F)cc3)cc2n1 | 3.6% | -2.0% | -9.6% | -1.5% | 9.6% | /
COC(=O)[C@@H]1C[C@]2(Br)c3ccccc3N(S(=O)(=O)c3ccccc3)[C@@H]2N1C(=O)OC | / | / | 3.2% | -12.4% | -15.7% | /
O=C(O)c1ccc(COc2c(F)c(F)c(F)c(F)c2F)o1 | 39.8µM* | / | ? | 22.4µM* | 22.4µM* | 75.7*
O=C(O)CCCCCN1C(=O)/C(=C\c2ccncc2)SC1=S | 1.3% | 0.0% | -9.6% | -15.1% | ? | /
COc1ccc(-c2ccc(=O)n(CC(=O)Nc3ccc4c(c3)OCCO4)n2)cc1 | -11.0% | 5.6% | 0.6% | 6.3% | ? | /
Cc1cc(/C=C\c2nc(O)c([N+](=O)[O-])c(=O)[nH]2)c(C)n1-c1ccccc1 | 25.1µM* | / | 89.1µM* | 22.4µM* | 28.2µM* | ?
S=c1[nH]nc(-c2cc(-c3ccccc3)n[nH]2)n1/N=C/c1cccc(Cl)c1 | 7.08µM* | 35.5µM* | ? | 39.8µM* | 25.1µM* | 26.9*
CCOc1ccc(C(=O)Nc2cc(NC(=O)c3ccc(OCC)c(Cl)c3)cc(C(=O)O)c2)cc1Cl | 17.8µM* | / | -1.5% | 31.6µM* | ? | / | Pol kappa inh-2=21.2*
O=C(CN1C(=O)/C(=C/c2ccco2)SC1=S)NC1CCS(=O)(=O)C1 (stereo not drawn) | ? | / | ? | 12.6µM* | ? | 60.1*
S=c1[nH]nc(-c2ccccc2)n1/N=C/c1cccc(Br)c1 | 1.9% | / | -1.3% | 2.3% | 100.3% | /
Cc1c(Cl)cccc1NC(=O)CN(CCc1ccccc1)S(=O)(=O)c1ccccc1 | 0.2% | 4.0%[12.3 µM] | -6.4% | -17.4% | -1.4% | /
COc1ccccc1Nc1cc2cc(Br)ccc2c(=O)[nH]1 | / | / | 79.4µM* | 20µM* | ? | 67.5*
CC[C@H](C)[C@H](NC(=O)[C@H](C)NC(=O)CNC(=O)[C@H](CCCN=C(N)N)NC(=O)[C@H](C)NC(=O)[C@H](CC(C)C)NC(=O)[C@H](CCC(=O)O)NC(=O)[C@H](CC(C)C)NC(=O)[C@H](C)NC(=O)[C@@H](N)CCC(=O)O)C(=O)N[C@@H](Cc1ccccc1)C(=O)N[C@@H](CCC(N)=O)C(=O)N[C@@H](C)C(=O)O | / | 6.2% | 6.6%[60.1 µM] | / | / | /
O=c1cc(-c2cc(O)c(O)c(O)c2)oc2cc(O)cc(O)c12 | / | 10.8% | 0.398µM* | / | / | / | GALK inh confirm=42.1µM*;GALK redox cs=-1.4%;HEK293 tox=-2.0%
CC(C)NC(=O)c1sc2ncccc2c1-n1cccc1 | 3.2% | 4.1% | -9.8%[60.1 µM] | -14.1% | 19.9% | /
Nc1c(C(=O)Nc2ccc(C(=O)O)cc2)sc2nc3c(cc12)CCCC3 | -23.2% | / | -3.4% | ? | 19.6% | /
O=c1oc2ccc3ccccc3c2cc1-c1nnc(Nc2cccc(C(F)(F)F)c2)s1 | 8.7% | -2.2%[12.3 µM] | -11.4% | / | -1.3% | /
O=C1CCc2cc(S(=O)(=O)Nc3ccccn3)ccc2N1 | / | -0.8% | / | / | / | /
O=C(Nc1ccccc1C(=O)O)c1cccc(S(=O)(=O)N2CCCC2)c1 | 1.4% | 0.4%[12.3 µM] | -9.4% | -16.3% | 6.4% | /
CCCCNC(=O)NS(=O)(=O)c1ccc(C(=O)O)cc1 | / | 9.5% | 10.9%[60.1 µM] | / | / | /
O=C(O)c1cccc(-c2ccc(/C=N/NC(=O)C3COc4ccccc4O3)o2)c1 (stereo not drawn) | 20µM* | ? | ? | 28.2µM* | ? | 60.1*
CC(=O)c1cccc(-c2ccc3c(=O)[nH]c(Nc4ccccc4)cc3c2)c1 | / | / | ? | 20µM* | ? | 75.7*
Cc1cc(C)n2[nH]c(=O)c(N=Nc3ccccc3)c2n1 | -1.9% | 4.0% | -11.5% | -11.6% | -7.2% | /
C=CCn1c(SCC(=O)NC2CCCC2)nnc1-c1cccnc1 | -6.9% | 1.7% | -6.8% | -1.3% | 39.0% | /
SMILES | Pol beta inh | TDP1 inh | Pol kappa inh-1 | Pol eta inh-1 | Pol iota inh | Pol eta inh-2 | others
O=C(CNC(=O)c1ccccc1)OC(Cc1ccccc1)C(=O)Nc1cc(C(F)(F)F)ccc1Cl (stereo not drawn) | / | -2.7% | / | / | / | /
O=c1[nH]c(Nc2ccccc2)cc2ccccc12 | 5.7% | 11.4% | -26.2% | ? | 11.2µM* | / | GALK inh confirm=42.1µM*;GALK redox cs=21.1µM*;HEK293 tox=7.9%
O=c1c(Br)ccc(Br)cc1Br | / | / | -5.6% | 28.2µM* | 7.08µM* | ?
Cc1nn(-c2ccccc2)c(C)c1-c1cc(C(=O)N/N=C/c2ccc(O)cc2)[nH]n1 | 10µM* | 5.1% | 79.4µM* | 28.2µM* | 20µM* | 42.6*
O=C(CSc1nc2ccccc2c(=O)n1-c1ccccc1)NC(=O)CN1CCCC1=O | 12.6µM* | 22.4µM* | ? | 44.7µM* | ? | ?
COc1ccc(C2CC(c3ccccc3O)=NN2c2ccccc2)cc1 (stereo not drawn) | / | / | -8.2% | -11.0% | 52.3% | /
Cc1ccc(-n2nc3c(N4CCCC(C(=O)NCc5ccccc5C)C4)nnc(C)c3c2C)cc1 (stereo not drawn) | ? | 5.6% | 5.7% | ? | 22.8% | /
COc1ccccc1C1N=C(Nc2nc3ccccc3o2)NC2=C1C(=O)CC(C)(C)C2 (stereo not drawn) | / | 1.3% | -17.6% | / | 28.7% | / | HEK293 tox=-28.4%
Cc1nn(C)c2c1c(-c1ccccc1)cc(=O)n2Cc1ccc(F)cc1 | 26.4% | -8.4% | 0.0% | -10.3% | -21.7% | /
CCC(=O)OC1(C)C(=O)C=C2C=C(CCCC(=O)OC)OC=C2C1=O (stereo not drawn) | / | 5.6% | ? | 25.1µM* | ? | 53.6*
O=C(NCC1CCCO1)c1cc(-c2ccco2)nc2ccccc12 (stereo not drawn) | 44.7µM* | / | ? | 15.8µM* | ? | 84.9*
